# High-throughput results from PubChem.
# RORg inh: ROR gamma (mouse) transcription inhibition; Potency, µM (top dose mostly 53.6 µM), without a hit: top-dose activity change, negative = inhibition, actives largely listed as inhibitors; 310,000 compounds, 5.4% hits; P51450; AID 2551; Drosophila S2 Gal4-RORgamma UAS-luciferase reporter, 20 h; note: % is set by controls: 0 for no effect and ±100 for the full control effect; nearly all actives have a fitted effect of over 60% in size
# Target sequence (P51450 whole entry, looked up, the tested form may be a part): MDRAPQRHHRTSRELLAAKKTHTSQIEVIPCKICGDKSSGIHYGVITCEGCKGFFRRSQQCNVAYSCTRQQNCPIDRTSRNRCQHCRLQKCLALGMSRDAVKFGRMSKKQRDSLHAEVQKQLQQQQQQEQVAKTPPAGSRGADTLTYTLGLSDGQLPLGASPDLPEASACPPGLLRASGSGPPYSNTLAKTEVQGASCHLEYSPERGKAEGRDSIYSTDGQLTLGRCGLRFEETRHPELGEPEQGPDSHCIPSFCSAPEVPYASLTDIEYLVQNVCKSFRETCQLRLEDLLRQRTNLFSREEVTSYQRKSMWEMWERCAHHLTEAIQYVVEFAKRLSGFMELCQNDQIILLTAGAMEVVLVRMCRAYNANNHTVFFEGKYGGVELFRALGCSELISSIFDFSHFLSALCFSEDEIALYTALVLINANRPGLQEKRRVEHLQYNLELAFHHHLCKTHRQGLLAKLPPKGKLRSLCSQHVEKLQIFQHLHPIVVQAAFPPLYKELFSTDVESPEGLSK
#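 ROR gamma transcriptional activity was tracked as Gal4-UAS luciferase output in stably transfected Drosophila Schneider cells, with compound added 1 hr before 700 uM copper sulfate induction and a 20 hr ambient-temperature incubation.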
# GLP-1R agonist: GLP-1 receptor (human) agonism; P43220; HEK293 GLP-1R CRE-luciferase, luminescence, 4-6 h; cells express a hypersensitive GLP-1R form; Potency, µM (series often up to 45.6 µM), inactives show top-dose activation, actives largely listed as activators; 380,000 compounds, 0.007% hits; note: % of control where 0% means no effect
# VP16 counter: inhibits Gal4-VP16 luciferase reporter, ROR gamma counter-screen. Drosophila S2 Gal4-VP16 UAS-luciferase, luminescence, 20 h. Potency, µM (highest dose often 53.6 µM), without a hit: top-dose activity, negative = inhibition, most hits filed as inhibitors. 310,000 compounds, 3.5% hits;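 note: Gal4-VP16 expression switched on by copper sulfate through the metallothionein promoter; % is set by controls: 0 for no effect and ±100 for the full control effect; nearly all actives have a fitted effect of over 50% in size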
# GLP1R cytotox: cytotoxic in the GLP-1 receptor inverse agonist counter-screen; Potency, µM (highest dose often 38.3 µM), inactives show at the highest dose activity change, negative = inhibition, hits mostly inhibitors; 410,000 compounds, 0.13% hits; HEK293 cAMP-luciferase reporter cells, luminescence, 24 h; AID 624418;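 note: loss of luciferase light is scored as toxicity; % is set by controls: 0 for no effect and ±100 for the full control effect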
#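 Step one: seed cells (200 cells/uL, DMEM with 10% Nu serum, 1% pen-strep). Step two: 12-hour incubation at 37 deg C. Step three: pin 23 nL compound, incubate 24 hr. Step four: add luciferase reagent, read luminescence 12 min later.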
# GLP1R inv ag: GLP-1 receptor (human) inverse agonism | P43220 | HEK293 GLP-1R CRE-luciferase, luminescence, 24 h; GLP-1R form is constitutively active | Potency, µM (highest dose often 38.3 µM), for inactives: top-dose activity change, negative = inhibition, hits mostly inhibitors | 410,000 compounds, 1.6% hits | AID 624417; note: % is set by controls: 0 for no effect and ±100 for the full control effect; nearly all actives have a fitted effect of over 55% in size
#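 Constitutively active GLP-1R drives a cAMP-responsive luciferase in stably transfected HEK293 cells; test compounds are added after overnight (12 h) attachment and left 24 hr, and signal loss in luminescence marks inhibition.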
# Numbers without * were called inactive; ? = inconclusive; . = no result shown; ! = not active in a repeat; [ ] = remark or other dose. Most compounds without a hit are left out; they make up all but 5.9% or so of the library. Calls come from the whole dose curve; as a rule, active = well fitted curve in the direction sought with a large enough effect; inconclusive = small, poorly fitted or top-dose-only effect, or another doubt; inactive = no such curve, though single readings can be large; an effect the other way counts as inactive or inconclusive. Potency is the fitted concentration of half-maximal effect.
SMILES,RORg inh,GLP-1R agonist,VP16 counter,GLP1R cytotox,GLP1R inv ag
O=C(N/N=C/c1cccc2nccnc12)c1ccncc1,?,3%,-8%,-4%,14%
COc1ccc(Br)cc1CNC(=O)c1cnc2sc(N3CCCC3)nn2c1=O,.,.,.,4%,11%
Cc1cc(=O)oc2cc(O)c(O)cc12,-20%,.,-5%,.,.
COc1ccc(-c2nc3ccccc3n2OCC(=O)O)cc1,?,-4%,13µM*,5%,-2%
COc1ccc(-c2cc(C(F)(F)F)nc(N3CCN(C)CC3)n2)cc1,0%,6%,-11%,-33%,?
CSc1ccc(CN(C)C(=O)c2cccc(S(=O)(=O)N3CCN(Cc4ccccc4)CC3)c2)cc1,.,7%,.,-12%,11µM*
O=C(O)CCc1nn2c3ccccc3nc2n(-c2ccccc2)c1=O,11µM*,1%,-6%,1%,0%
C=Cc1cccc(C)c1,-2%,.,-1%,.,.
O=C(N/N=C/c1ccc(O)c(O)c1)NC12CC3CC(CC(C3)C1)C2,-17%,13%,-8%,-3%,57%
COc1cccc(/C=C/C(=O)c2cccc([N+](=O)[O-])c2)c1,-101%,5%,4.5µM*,0%,6%
COc1cc2c(cc1OC)C(=S)NC1(CCCC1)C2,2µM*,13%,14µM*,?,?
CC(=O)Nc1ccc(-c2csc(NC(=O)Cc3cccc(F)c3)n2)cc1,32%,11%,3%,8%,11µM*
CC(O)(c1ccc(Cl)cc1)c1ccc(Cl)cc1,-5%,.,?,.,.
Cc1nc(SCC(=O)NCC(F)(F)F)c2c(-c3cccs3)csc2n1,19%,-5%,-2%,-9%,?
COc1cccc2c1C(=O)c1c(O)c3c(c(O)c1C2=O)C[C@@](O)(C(=O)CO)C[C@@H]3OC1CC(N)C(O)C(C)O1 (stereo partly drawn),-40%[10 µM],-21%,10µM*,?,4.5µM*
CCN(CC)S(=O)(=O)c1ccc2c(c1)N(CC(=O)N1CCN(c3cccc(C)c3)C(C)C1)C(=O)CO2 (stereo not drawn),.,.,.,-5%,-2%
COc1ccc(C2=Nn3c(nnc3-c3cccc(OC)c3OC)SC2)c(OC)c1,?,.,18µM*,.,.
O=C(NNC(=S)Nc1ccccc1Cl)C1CC1,11µM*,2%,?,-2%,-7%
Cc1nc(Nc2ccccc2)c2nc(-c3ccccc3)n(CCCN3CCCCC3C)c2n1 (stereo not drawn),-16%,.,-13%,.,.
O=S(=O)(c1cccc2ccccc12)N1CCN(c2ccc(Cl)c(Cl)c2)CC1,.,-6%,.,4%,7%
Cc1cccc(OCCSc2nc3ccc(NC(=O)COc4ccccc4F)cc3s2)c1,.,.,.,-2%,4%
COc1ccc2c(Sc3ccccc3)c(C(=O)NCc3cc(Br)ccc3OC)[nH]c2c1,.,.,.,-6%,10%
Cc1ccc(NC(=S)Nn2cnnc2)cc1,-39%,-5%,-21%[10 µM],1%,14%
CCCCn1c(CNC(=O)c2cccs2)nc2ccccc21,11µM*,6%,?,-6%,?
O=C(O)CNC(=S)N(Cc1ccccc1)Cc1ccccc1F,11%,-1%,1%,-16%,-2%
SMILES,RORg inh,GLP-1R agonist,VP16 counter,GLP1R cytotox,GLP1R inv ag
CCCN1CNC(=S)N(c2cccc(C)c2C)C1,10µM*,-15%,?,-18%,0%
N=c1ccn(Cc2c(Cl)cccc2Cl)cc1,?,8%,10µM*,-11%,-28%
CCc1cc2c(=O)n(-c3ccccc3)c(=S)[nH]c2s1,2.5µM*,-8%,4.5µM*,4%,0%
CCS(=O)(=O)N1CC(=O)N(c2cc(Cl)ccc2C)C(C)(C(=O)NC2CCCCCC2)C1 (stereo not drawn),.,.,.,-3%,15%
CCCCC/C=C\C/C=C\C/C=C\C/C=C\CCCC(=O)C(F)(F)F,22%,.,-3%,.,.
O=C(Oc1ccccc1)c1cccc2cccnc12,2.5µM*,2%,4µM*,-18%,-18%
O=C(OCn1ncc(Br)c(Br)c1=O)c1ccccc1Cl,6.3µM*,-22%,5.6µM*,?,?
CCc1ccc(-n2nc(CO)c(C(=O)NC)n2)cc1,.,.,.,-13%,14%
CC(C)c1ccc(Nc2cc(C(=O)NC3CCCCC3)c3ccccc3n2)cc1,.,.,.,2%,7%
Cc1ccc(C)c(C(=O)CCC(=O)NCc2ccc(Cl)cc2)c1,17%,3%,4%,-8%,10µM*
CCn1cc(C2=NC(C)CO2)c2ccccc21 (stereo not drawn),10µM*,?,-28%,-6%,-19%
COC(=O)N/N=C/c1sc(N2CCCCC2)nc1-c1cccs1,10µM*,3%,0.79µM*,-4%,-12%
Cc1ccc(S(=O)(=O)Nc2ccccc2-c2ccccc2NS(=O)(=O)c2ccc(C)cc2)cc1,3%,-15%,-24%,-30%,?
COc1ccc(-c2[nH]c(-c3ccc(F)cc3)nc2SCC(=O)NC2CCCC2)cc1,?,4%,1%,-20%,7.9µM*
O=C(NC1CCCC1)O[C@@H]1C(=O)c2cc(Br)ccc2O[C@H]1c1ccc2c(c1)OCO2,10%,.,2%,.,.
Cc1ccccc1C(=O)NC1CCSC1=O (stereo not drawn),?,-6%,-2%,-4%,13%
CCOC(=O)c1sc2nc(CC(=O)OC)nc(NCc3ccco3)c2c1C,-14%,1%,7%,0%,25%
Cc1cc(Cl)n2c(nc3cc(F)c(F)cc32)c1C#N,4.5µM*,-32%,7.1µM*,6%[0.307 µM],-3%[0.307 µM]
CCC(=O)N1CCCC(C(=O)Nc2nc3ccccc3n2C)CC1 (stereo not drawn),.,-2%,.,6%,28%
CO/N=C(\C(=O)N[C@@H]1C(=O)N2C(C(=O)OCOC(=O)C(C)(C)C)=C(C)CS[C@H]12)c1csc(N)n1,.,-5%,.,.,.
CCC(C(=O)Nc1cc(OC)ccc1OC)n1nc(-c2ccccc2)c2c(c1=O)CCCC2 (stereo not drawn),.,.,.,-10%,13µM*
CCC(C)(C)NC(=S)Nc1ccc(-c2nc3ccc(C)cc3s2)cc1,8%,-23%,-15%,-7%,?
C/C(Cn1cnc([N+](=O)[O-])n1)=N\NC(=O)c1cccnc1,2%,-1%,-7%,-5%,-4%
COC(=O)[C@H](CCSC)NC(=O)C/C=C\[C@@H](C)CO,-6%[10 µM],.,-7%[10 µM],.,.
O=C(NNc1ccc([N+](=O)[O-])cc1)c1ccccc1Cl,19%,-3%,-16%,1%,1.8µM*
COc1ccc(-c2nc(C)c(C(C)=O)n2O)cc1,-5%,-11%,-8%,3%,11%
